# ERa SRC1 inh: ERα–SRC-1 coactivator interaction inhibitors, primary screen, biochemical, TR-FRET, ERα LBD, estradiol-bound | actives 1.7% (n = 86,000) | AID 629, 2007 | TR-FRET ER-alpha LBD / SRC-1 peptide | inhibition, % at 25.6 µM; in the data active = inhibition above about 50%;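 also: 0% = receptor plus peptide control and 100% = peptide only without receptor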
# Target sequence (P03372 whole entry, looked up, the tested form may be a part): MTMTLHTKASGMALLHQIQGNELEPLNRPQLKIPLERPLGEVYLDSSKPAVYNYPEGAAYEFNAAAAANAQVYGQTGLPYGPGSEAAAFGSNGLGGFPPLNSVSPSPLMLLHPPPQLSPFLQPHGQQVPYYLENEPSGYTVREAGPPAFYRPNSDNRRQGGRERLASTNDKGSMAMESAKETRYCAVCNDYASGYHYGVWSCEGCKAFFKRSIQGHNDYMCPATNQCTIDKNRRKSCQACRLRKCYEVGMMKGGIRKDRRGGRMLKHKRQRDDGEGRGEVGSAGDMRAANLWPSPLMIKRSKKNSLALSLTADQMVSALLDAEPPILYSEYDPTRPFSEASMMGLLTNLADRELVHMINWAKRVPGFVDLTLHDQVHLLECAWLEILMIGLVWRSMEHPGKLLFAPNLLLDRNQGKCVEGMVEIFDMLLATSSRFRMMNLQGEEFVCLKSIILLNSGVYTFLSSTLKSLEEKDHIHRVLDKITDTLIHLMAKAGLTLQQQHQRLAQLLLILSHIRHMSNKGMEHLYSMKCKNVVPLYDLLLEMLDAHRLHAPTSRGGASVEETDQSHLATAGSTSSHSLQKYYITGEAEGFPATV
# ERa SRC1 pot: enhancers of ERα–SRC-1 coactivator binding, primary screen, biochemical, TR-FRET, ERα LBD, low estradiol; TR-FRET ERalpha-LBD/SRC-Cy5 coactivator binding, 2 h; 100 = basal binding, no effect; AID 639, 2007; coactivator binding (% of control), % at 25.6 µM; actives 1.3% (n = 86,000); in the data active = activity above about 200%;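 also: binding measured in presence of low estradiol as agonist stimulus; 0% = peptide alone without receptor and 100% = receptor with peptide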
# Mac1 fbg inh: inhibitors of CD11b/CD18 adhesion to fibrinogen, primary screen, K562 cells, luminescence. Integrin beta-2 (Homo sapiens) + Integrin alpha-M (Homo sapiens), P05107+P11215. ATPlite luminescence; Mn2+ added to activate the integrin. inhibition, % at 10 µM. actives 0.54% (n = 93,000);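 active = primary inhibition of 50% or more at 10 µM, then 40% or more on retest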
# Mac1 fbg enh: enhancers of CD11b/CD18 adhesion to fibrinogen, primary screen, K562 cells, luminescence; Integrin beta-2 (Homo sapiens) + Integrin alpha-M (Homo sapiens), P05107+P11215; ATPlite luminescence; activation, % at 10 µM; actives 0.07% (n = 93,000);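 active = 10 µM primary screen giving 50% or more activity, confirmed by 40% or more on retest at that dose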
# ERb coact inh: inhibitors of ERβ-SRC1 coactivator interaction, primary screen, biochemical, TR-FRET, ERβ LBD, SRC-1 peptide; actives 1.3% (n = 86,000); inhibition, % at 25.6 µM; TR-FRET ER-beta LBD / SRC1-Cy5 peptide binding; receptor agonist-loaded with 1 µM estradiol; AID 633, 2007;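 active = compounds whose percent inhibition of the receptor-coactivator binding signal exceeds about 50% in the single-dose screen, limit read from the data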;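 also: 0% = receptor plus peptide wells without compound and 100% = peptide-only wells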
# * hit, by the source's call; . = no result shown; [ ] = another dose, or the depositor's remark. In the library only some 3.1% were active in any assay of this set; here they are far more common.
SMILES,ERa SRC1 inh,ERa SRC1 pot,Mac1 fbg inh,Mac1 fbg enh,ERb coact inh
COc1ccc(CC(NC(C)=O)C(=O)NC2CCN(C(=O)NCc3ccccc3)CC2)cc1OC (centres undefined),-5,117,-9,0,87*[fluorescence artefact?]
Cc1c(/C=N/n2cnnc2)c2ccccc2n1CCOc1ccc(Cl)cc1,53*,119,-11,1,5
CC(=O)c1ccc(S(=O)c2ccccc2)cc1 (centres undefined),.,.,13,-2,.
Nc1c(C(=O)Nc2ccc(F)cc2)sc2nc(-c3ccco3)ccc12,67*[fluorescence artefact?],98,29,63,64*
CN(C)CCNC(=O)c1ccccc1-c1ccccc1,-2,130,-26,0,-3
COc1nnc(-c2ccc(C)c(S(=O)(=O)NCCO)c2)c2ccccc12,58*,77,1,4,64*[fluorescence artefact?]
CCCCN1CC(O)=C(c2nc(-c3ccc(Cl)cc3)cs2)C1=N,64*[fluorescence artefact?],256*[fluorescence artefact?],-16,4,38
COc1ccnc(NCc2cccnc2)c1C#N,.,.,-12,-7,.
COc1ccc2nc(-c3cccc(N)c3)[nH]c2c1,-2,111,.,.,3
Cn1c(C(O)c2ccccc2)nc(Cl)c1Cl (centres undefined),-2,129,-8,-3,-4
COc1ccc2[nH]c3nc(SCc4nnc(-c5ccc(C)cc5)o4)nnc3c2c1,81*,197,-5,73,64*[fluorescence artefact?]
Cc1ccc(OC2=NS(=O)(=O)c3ccccc32)cc1,8,84,2,-1,0
O=S(=O)(c1cnc[nH]1)N1CCc2ccccc21,-4,124,-4,3,2
Cc1cc(C)n(-c2ccc(C(=O)OCC(=O)NCc3ccc(F)cc3)cc2)n1,.,.,13,2,.
CC12C=CC3(O1)C(C(=O)N(c1ccccc1)C3C(=O)NC1CCCC1)C2C(N)=O (centres undefined),-6,113,.,.,-8
Cc1nc(SCC(=O)NCc2ccco2)c2c(C)c(C)sc2n1,2,89,-1,1,2
COc1ccc(NC(=O)Nc2ccc(N(C)C)cc2)cc1,28,75,-15,-9,52*[fluorescence artefact?]
CC(C)NC(=O)c1ccc(C2SCC(=O)N2Cc2ccccc2)cc1 (centres undefined),16,107,.,.,16
CC(=O)Nc1ccc2nc(-c3cccs3)[nH]c2c1,14,78,-14,3,14
CCOC(=O)c1c(C)[nH]c(C)c1C(=O)COC(=O)CCOc1ccccc1OC,21,80,-13,-2,58*
Cc1ccc(C)c(SCC(=O)OCC(=O)c2ccco2)c1,65*,70,9,-5,63*
COc1ccc2c(c1)c1nc3ccccc3nc1n2CCn1c(=O)oc2ccccc21,.,.,15,-2,.
Nc1c(C(=O)NCc2ccccc2)nnn1Cc1ccc(F)cc1,6,105,5,-2,-8
Cc1cc(-n2nc(C)cc2C)n2nc(C)c(-c3ccc(Cl)cc3)c2n1,-2,95,-15,-4,-3
C=CCn1c(SCc2csc(C)n2)nc2sc3c(c2c1=O)CCCC3,72*[fluorescence artefact?],100,1,0,6
SMILES,ERa SRC1 inh,ERa SRC1 pot,Mac1 fbg inh,Mac1 fbg enh,ERb coact inh
COc1ccc(-c2nnc(CSc3nc4ccccc4c(=O)n3C)o2)cc1OC,8,111,11,2,0
Cc1cc(C)cc(-c2nnc(SCC(=O)c3ccc4c(c3)OCCO4)o2)c1,4,221*[fluorescence artefact?],.,.,8
O=C(Nc1ccc(Nc2ccccc2)cc1)c1ccc(Br)o1,-2,83,12,-1,8
COc1ccc(C2Nc3ccccc3C(=O)N2O)cc1OC (centres undefined),0,118,4,-2,-7
COc1ccc(C(=O)Nc2ccccc2C(=O)N(Cc2ccco2)C(C(N)=O)C(C)C)cc1 (centres undefined),57*[fluorescence artefact?],180,.,.,32
COCCN(CCOC)S(=O)(=O)c1ccc(C(=O)Nc2nc(-c3ccncc3)cs2)cc1,9,211*,-6,8,3
NC(=O)c1ccsc1NC(=O)c1ccc(S(=O)(=O)N2CCCCC2)cc1,19,94,-10,0,15
CC(=O)N(C(C)=O)c1ccc2nc(C)[nH]c(=O)c2c1,6,577*[fluorescence artefact?],-9,-3,-1
CCOC(=O)C1CCCN(C(=O)c2ccc(CS(=O)(=O)c3ccc(C)cc3)o2)C1 (centres undefined),36,66,0,8,55*
O=Cc1cn(-c2ccccc2)nc1-c1cc2cc(O)ccc2oc1=O,.,.,32,2,.
Cc1ccc(/C=c2\sc3nc(-c4cccnc4)nn3c2=O)cc1,69*[fluorescence artefact?],61,-4,-2,48
COCCCNC(=O)Cn1cc2c(n1)CCCCC2,0,115,-1,4,8
CC(C)NC(=O)C1(c2ccccc2)CC1(Cl)Cl (centres undefined),.,.,-15,-2,.
CCCCOc1ccc(/C=C/C(=O)OCC(=O)N2CC(=O)Nc3ccccc32)cc1OCC,.,.,55,6,.
O=C(Cc1cccs1)Nc1nnc(COc2ccccc2)s1,56*,76,.,.,37
CCn1c(SCc2nc(-c3ccc(Cl)cc3)no2)nnc1-c1ccco1,12,102,58*,-8,1
NC(=O)C1CCN(c2nc(-c3ccccc3)nc3c2oc2ccccc23)CC1,22,344*[fluorescence artefact?],2,-1,37
Cc1ccc2c(c1)c(=O)c1c3n2CCN(C(=O)CCl)C3CC1 (centres undefined),83*[fluorescence artefact?],29,8,2,72*
CC(C)(C)NC(=O)c1cc(F)c(F)cc1Cl,4,94,9,-6,-4
CCC(CC)C(=O)NCCc1ccc(OC)c(OC)c1,1,81,-6,-1,8
Cc1ccc(S(=O)(=O)N(C(=O)c2ccncc2)c2ccc(OC(=O)c3ccncc3)c3ccccc23)c(C)c1,.,.,72*,-1,.
O=C(NCc1ccco1)c1ccc(S(=O)(=O)N2CCOCC2)cc1,70*[fluorescence artefact?],37,.,.,56*[fluorescence artefact?]
COc1ccc([C@H]2[C@H](C(=O)C(C)(C)C)N3N=Cc4ccccc4C3[C@]23N=C(c2ccccc2)OC3=O)cc1OC (some centres undefined),1,62,-3,91*,1
O=C(Nc1nc(-c2ccc3c(c2)OCCO3)cs1)c1ccc(S(=O)(=O)N2CCCCC2)cc1,11,269*[fluorescence artefact?],37,6,15

# Screening data as filed in PubChem.
